# A selection: hits, their analogues and other compounds. The true share with any hit is near 2.9%.
# D3 ag: activates the human D3 dopamine receptor. max activation, %. P35462. D3R DiscoveRx beta-arrestin cells, luminescence, 90 min. 0.58% of 410,000 active; in the data active = max activation above about 30%; note: 0% is about no effect
# Target sequence (P35462 whole entry, looked up): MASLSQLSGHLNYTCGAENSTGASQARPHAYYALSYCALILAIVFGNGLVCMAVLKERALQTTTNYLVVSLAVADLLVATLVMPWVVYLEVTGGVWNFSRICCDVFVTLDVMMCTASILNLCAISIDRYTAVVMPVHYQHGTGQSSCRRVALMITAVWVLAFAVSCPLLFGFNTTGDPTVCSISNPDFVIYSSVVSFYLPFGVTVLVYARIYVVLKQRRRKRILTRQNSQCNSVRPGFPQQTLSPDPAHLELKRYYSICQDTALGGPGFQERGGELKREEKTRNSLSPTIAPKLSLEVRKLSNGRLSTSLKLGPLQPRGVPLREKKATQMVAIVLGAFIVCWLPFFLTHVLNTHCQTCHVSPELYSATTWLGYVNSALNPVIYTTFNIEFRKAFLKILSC
#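 Cells at 1500/well, incubated overnight, then treated with pinned compounds (dopamine as control) for 90 min at 37 degrees C. DiscoveRx reagent added for 30 - 60 minutes at room temperature; luminescence read.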
# TRPML1 ag: human mucolipin-1 channel agonism; Q9GZU1; TRPML1-expressing cells, Ca2+ dye fluorescence, FDSS; activation, % (no concentration beside the values); 0.12% of 410,000 active; AID 624414; in the data active = activation above about 50%; inconclusive = mostly about 30% to 49%; note: 0% is about no effect
#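 Kinetic FDSS Ca2+ read in Tet-induced TRPML1-DL cells (ABD Ca8 dye plus quencher, 45-90 min RT loading): baseline, then compound, then 110 s agonist window; EC80 agonist 54-4 at 4uM final added afterwards for a 110 s antagonist window.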
# D3 antag: antagonists of human D3 dopamine receptor. max response, negative = inhibition, %. P35462. D3R cells, DiscoveRx beta-arrestin luminescence, antagonist mode; stronger effect = lower value. 2.5% of 360,000 active. AID 652054; in the data active = max response below about -50%; inconclusive = no clear call, values can overlap the other calls; note: % is set by controls: 0 for no effect and ±100 for the full control effect
#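 Cells plated overnight at 1500 cells/well, then exposed to library compounds with dopamine controls for 90 minutes at 37 degrees C. DiscoveRx reagent added for 30–60 minutes at room temperature; luminescence read, quantitative HTS format.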
# TRPML1 blocker: inhibitors of human TRPML1 channel | Q9GZU1 | TRPML1-inducible cells, Ca2+ dye fluorescence, FDSS; stronger effect = lower value; inhibition of EC80 agonist-evoked calcium signal | activity change, negative = inhibition, % (no concentration beside the values) | 0.02% of 390,000 active; in the data active = activity change below about -50%; inconclusive = between about -30% and that limit;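 note: stimulus is agonist 54-4 at its EC80 concentration; % is set by controls: 0 for no effect and ±100 for the full control effect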
#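 Tet-induced TRPML1-DL cells loaded with Ca8 no-wash calcium dye were read kinetically on FDSS. Compound addition was followed by EC80 agonist 54-4 (4 uM final); inhibition was read over 110 s.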
# Numbers without * were called inactive; ? = inconclusive; . = no result shown.
SMILES,D3 ag,TRPML1 ag,D3 antag,TRPML1 blocker
c1ccc(Nc2nc(NCc3ccco3)c3ccccc3n2)cc1,3,1,-12,-15
COc1ccc(N2C(S)=C(C#N)C(=O)NC2c2ccc(OC)c(OC)c2)cc1 (stereo not given),3,0,10,-3
COc1cccc(-n2cn[nH]c2=S)c1,2,0,-3,-4
CN(C)c1ccc(/C=C/c2cc(Cl)nc3ccccc23)cc1,.,0,.,.
OCCNCCOc1ccccc1-c1ccccc1,-24,1,-76*,-23
CCCCNC(=O)c1onc(CSc2ccncc2)c1C(=O)NCCCC,59*,-1,-3,-1
Cc1ccc(S(=O)(=O)N2CCN(c3nc(-c4cscn4)nc4ccccc34)CC2)cc1,.,0,.,.
CCn1c(SCC(=O)Nc2sc3c(c2C#N)CCCC3)nnc1-c1ccco1,-5,2,-72*,13
Cc1ccc(Cn2nnnc2CN2CCC(NC(=O)c3ccc(Br)cc3)CC2)cc1,1,1,-65*,24
Cc1nc2c(o1)CCc1ccccc1C2N1CCN(C)CC1 (stereo not given),-13,1,-54*,-3
CC(C)NC(=O)c1ccc(-c2ccc(F)c(F)c2)c2ccoc12,8,-1,18,.
O=S(=O)(N/N=C\c1ccc(-c2ccccc2Cl)o1)c1ccccc1,2,1,-52*,16
CCN(CC)c1ccc(/C=C2\C(=O)c3ccc(C(=O)O)cc3C2=O)cc1,-10,78*,-27,-16
COCc1ccc(-c2c(-c3ccsc3)oc(=O)c3cc(OC)c(OC)cc23)cc1,42*,1,121,34
CCOc1ccc(OCCSc2nc3ccccc3[nH]2)cc1,2,0,-13,18
Cc1ccc2nc(-c3ccc(NS(C)(=O)=O)cc3)cc(-c3ccccc3)c2c1,18,2,-16,8
Cc1ccc(CNCCC2=CCCCC2)cc1,-50,0,-67*,22
O=C(NCCCN1CCN(Cc2ccccc2)CC1)C1CCN(S(=O)(=O)N2CCC3(CC2)OCCO3)CC1,-3,0,0,1
O=[N+]([O-])c1cc2c(cc1/C=N/n1c(-c3ccccn3)n[nH]c1=S)OCO2,-3,0,-50*,8
CSCCC(C(=O)Nc1c(C)cccc1C)n1c(-c2ccc(-c3ccccc3)cc2)nc2ccccc21 (stereo not given),0,.,1,.
CCOc1ccccc1NC(=O)Cc1csc(COc2cccc(C)c2)n1,4,0,.,11
COc1cccc(-n2sc3c(c2=S)-c2cc(OC)ccc2NC3(C)C)c1,-6,0,-69*,-9
c1ccc(OCCCN2CCCC2)cc1,-49,1,?,34
O=C(Nc1cccc(N2CCCC2)c1)c1cccs1,-33,0,-51*,25
COc1ccccc1C(O)c1ncc(-c2cccc3ccccc23)[nH]1 (stereo not given),-17,-1,-57*,.
SMILES,D3 ag,TRPML1 ag,D3 antag,TRPML1 blocker
COc1cccc(/C=C/C(=O)c2ccc(NS(=O)(=O)c3ccc(C)cc3)cc2)c1,-9,1,-54*,-12
O=C(CN1CCN(c2ccccc2O)CC1)Nc1ccc2c(c1)CCC2,-12,4,-72*,-3
Cc1ccc(NS(=O)(=O)c2csc(C(N)=O)c2)cc1C,25,-1,21,-1
CCOc1ccc2oc(=O)cc(CN3CCN(Cc4ccccc4)CC3)c2c1,-20,.,1,.
COc1ccc(-n2c(=O)c3c(c4cc(OC)ccc4n3C)n(Cc3c(F)cccc3Cl)c2=O)cc1,-18,0,.,-16
Cn1cc(CN2CCCC(CO)(Cc3ccccc3)C2)c2ccccc21 (stereo not given),-8,-1,-50*,-11
CCOc1cc(-c2ccc(OC(=O)c3ccc(Cl)cc3)c(OC)c2)cc(=O)c2c(C)oc(C)c12,-19,0,.,14
CC(=O)NC(Cc1c(F)c(F)c(F)c(F)c1F)C(=O)NCC(N)C(=O)c1ccccc1 (stereo not given),.,0,.,.
N#C/C(=C\c1ccc(-c2ccc([N+](=O)[O-])cc2)o1)C(=O)Nc1nc(-c2cccs2)cs1,-4,0,-15,-101*
CC(C)CN(CC(C)C)c1ccc(/C=C/c2nc3ccccc3s2)cc1,.,2,.,.
O=C1c2sc3nc4c(c(=O)n3c2C(=O)N1c1ccccc1)CCC4,-8,-1,0,-7
O=C(CCc1nc2ccccc2[nH]1)Nc1ccc(F)cc1,-9,0,1,-2
O=C(CN1CCCC1)N1c2ccccc2Sc2ccc(Cl)cc21,1,0,-11,12
COc1ccc(NC(=O)CCN2CCN(C/C=C/c3ccccc3)CC2)cc1,-9,.,-12,.
CN1CCN(CCCC(=O)c2ccc(F)cc2)CC1,-6,0,-60*,1
CC(C)(C)N/N=C/c1cc(Cl)cc([N+](=O)[O-])c1O,-16,0,-110*,7
N#Cc1ccc(/C=C2\C=Cc3ccccc32)cc1,.,0,.,.
COc1ccc(/C=N/NC(=O)C[n+]2ccccc2)c(OC)c1OC,-12,0,-51*,24
O=C(O)c1cccc(S(=O)(=O)N2CCC(n3nnc4cc(C(F)(F)F)ccc43)CC2)c1,-14,0,-76*,-13
O=C(Cn1cnc2onc(-c3ccc(F)cc3)c2c1=O)N1CCN(c2ccc(F)cc2)CC1,3,1,.,21
Oc1ccc(CN2CCc3ccccc3C2)c2cccnc12,-13,2,-114*,8
O=c1oc(Cl)c(Cl)c2ccccc12,-36,0,-74*,-5
COC(=O)c1ccc(NC(=O)CC2C(=O)N(c3ccccc3)C(=O)N2Cc2cccs2)cc1 (stereo not given),7,0,.,-14
O=C(CCN1C(=O)c2ccccc2C1=O)NCCC1=CCCCC1,-21,0,19,57
Cc1ccc(CCNC(=O)c2c(C)oc3ncn(CC(C)C)c(=O)c23)cc1,-11,1,.,?
SMILES,D3 ag,TRPML1 ag,D3 antag,TRPML1 blocker
CN(C(=O)c1ccc2c(c1)N(Cc1cccc(Cl)c1)C(=O)c1ccccc1S2(=O)=O)C1CCCCC1,-10,0,.,-8
COc1ccc(CCn2c(N)cc(=O)[nH]c2=O)cc1OC,-13,0,-86*,3
CC(=O)c1sc(N/N=C\c2c(O)ccc3ccccc23)nc1C,-10,4,-54*,2
O=C(CC(=O)Nc1ccccc1[N+](=O)[O-])Nc1ccccc1[N+](=O)[O-],-10,0,-64*,-13
CCOC(=O)c1ccc(NC(=O)C2CCN(S(=O)(=O)Cc3ccccc3)CC2)cc1,1,-1,.,-8
CCNC(=S)NC1CC2CCC(C1)N2Cc1ccccc1 (stereo not given),-32,1,-76*,-6
O=C(Nc1ccc2c(c1)N(C1CCCC1)C(=O)c1ccccc1S2)c1cccc(F)c1,-16,1,.,8
